GPR151 ag – activators of human GPR151, primary screen, cell-based, PathHunter beta-arrestin, luminescence. PathHunter beta-arrestin GPR151 cells. AID 1508602, 2020. 650,000 compounds, 1% hits. activation, % at 11.2 µM. G-protein coupled receptor 151 (Homo sapiens), Q8TDV0; in the data active means activation above about 4.9%;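 further: 0% = median of compound wells and 100% = cells with positive control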
MITF inh – MITF inhibitors, primary screen, biochemical, AlphaScreen, human; AID 1259374, 2018; 650,000 compounds, 0.91% hits; Microphthalmia-associated transcription factor (Homo sapiens), O75030; inhibition, % at 2.6 µM; AlphaScreen MITF homodimerization, bead proximity signal; in the data active means inhibition above about 50%;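 further: 0% = vehicle wells with protein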
FBW7 activator – FBW7 E3 ligase activators, primary screen, biochemical, AlphaScreen, human | F-box/WD repeat-containing protein 7 (Homo sapiens), Q969H0 | AID 1259310, 2017 | AlphaScreen FBW7–phospho-cyclin E peptide binding, activator screen | 650,000 compounds, 0.13% hits | normalized activity (activation), % at 26.1 µM; in the data active means normalized activity above about 1.9%;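 further: purified mutant Fbw7 with reduced substrate affinity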
TEAD-YAP inh – TEAD-YAP interaction inhibition, primary screen, TEAD-YAP interaction inhibitor project, luminescence, HEK-TIYL cells. TEAD-Gal4/YAP UAS-luciferase luminescence. inhibition, % at 9.12 µM. 640,000 compounds, 1.4% hits. AID 1259422, 2018; in the data active means inhibition above about 32%;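 further: 0% = median of test compound wells and 100% = reference inhibitor wells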
GPR151 confirm – GPR151 activators, triplicate retest, confirmation, cell-based, PathHunter beta-arrestin, luminescence; shares compounds with GPR151 ag; GPR151 PathHunter beta-arrestin cells, 90 min; % of EA-reagent control over plate median; activation, % at 11.2 µM; 6,700 tested, under 10 active; AID 1508609, 2020;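 active means mean percent activation across replicates above the confirmation screen cutoff of 4.91%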
GPR119 ag – GPR119 activators in beta-arrestin cells, counter-screen for GPR151 activator project, cell-based, PathHunter beta-arrestin, luminescence, triplicate; shares compounds with GPR151 ag; 90 min; 0 = compound-well median, 100 = enzyme-acceptor control; activation, % at 11.2 µM; 6,700 compounds, 0.3% hits; AID 1508611, 2020;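 active means mean percent activation in the counterscreen above 29.09%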;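 further: counterscreen on off-target GPR119 to flag nonselective hits from the GPR151 activator screen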
Target sequence (Q8TDV5 whole entry, looked up): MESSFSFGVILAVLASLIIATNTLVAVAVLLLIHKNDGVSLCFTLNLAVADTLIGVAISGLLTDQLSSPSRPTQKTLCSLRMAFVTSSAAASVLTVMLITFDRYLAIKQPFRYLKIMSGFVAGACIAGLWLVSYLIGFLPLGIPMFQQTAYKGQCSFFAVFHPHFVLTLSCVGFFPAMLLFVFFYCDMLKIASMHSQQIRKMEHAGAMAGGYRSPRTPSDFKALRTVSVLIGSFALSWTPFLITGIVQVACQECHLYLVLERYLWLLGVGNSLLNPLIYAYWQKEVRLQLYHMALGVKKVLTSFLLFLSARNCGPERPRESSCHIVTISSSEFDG
Starred values were filed as active, the others as inactive. A selection: hits, their analogues and other compounds. The true share with any hit is near 3.5%.

FC(F)(F)c1ccccc1CN1CCN(Cc2ccc(Cl)cc2)CC1 was read as GPR151 ag -1, MITF inh 41, FBW7 activator 0 and TEAD-YAP inh -12.
CCNC(=O)C(=O)NCC1OCCCN1S(=O)(=O)c1ccccc1 (stereo not drawn) was read as GPR151 ag 5.2*, MITF inh 2, FBW7 activator 0, TEAD-YAP inh 0, GPR151 confirm 0 and GPR119 ag -9.
For CC(C(=O)O/N=C(\N)c1ccccc1)c1ccc([N+](=O)[O-])cc1 (stereo not drawn) the results were GPR151 ag 0, MITF inh 5, FBW7 activator 0 and TEAD-YAP inh 7.
Screening COc1cc(/C=N\Nc2cc(=O)n(C)c(=O)n2C)ccc1O returned GPR151 ag 5.7*, MITF inh 21, FBW7 activator 0, TEAD-YAP inh 24, GPR151 confirm -1 and GPR119 ag -11.
`O=C1C2C3C=CC(C3)C2C(=O)N1c1ccc(Oc2ccccc2)cc1` (stereo not drawn) gave GPR151 ag 1, MITF inh 6, FBW7 activator 0 and TEAD-YAP inh -3.
`O=C(NC1CC1)c1cccc(Nc2ccccc2)c1` gave GPR151 ag 0, MITF inh -14, FBW7 activator 0 and TEAD-YAP inh -14.
Screening O=C(NC1(C(F)(F)F)Oc2ccccc2O1)C(F)(F)F returned GPR151 ag 6.2*, MITF inh 7, FBW7 activator 0, TEAD-YAP inh -1, GPR151 confirm 1 and GPR119 ag -10.
For Cc1[nH]c(C(=O)OCC(=O)c2cc(C)n(C)c2C)c(C)c1C(C)O (stereo not drawn) the results were GPR151 ag 5.2*, MITF inh 2, FBW7 activator 0, TEAD-YAP inh -19, GPR151 confirm 1 and GPR119 ag 0.
`Cn1nc(C(=O)NCc2ccc(F)cc2)c2c1-c1ccccc1OC2` gave GPR151 ag 12*, MITF inh -6, FBW7 activator 0, TEAD-YAP inh -10, GPR151 confirm 1 and GPR119 ag -1.
CNS(=O)(=O)c1cccc(C(=O)OCC(N)=O)c1 was read as GPR151 ag 8.8*, MITF inh 0, FBW7 activator 0, TEAD-YAP inh 1, GPR151 confirm 0 and GPR119 ag -1.
COc1ccccc1OCC(=O)Nc1nc(-c2cccs2)c(NC(C)=O)s1 was read as GPR151 ag 14*, MITF inh 3, FBW7 activator 0, TEAD-YAP inh 11, GPR151 confirm 1 and GPR119 ag 11.
For CC(=O)N1CN(Cc2cccnc2)Cc2c1sc1c2CCCC1 the results were GPR151 ag 0, MITF inh -5, FBW7 activator 0 and TEAD-YAP inh -4.
`CCC(=O)NC(c1ccc(C(C)C)cc1)c1cc([N+](=O)[O-])c2cccnc2c1O` (stereo not drawn) gave GPR151 ag 2, MITF inh 10, FBW7 activator -1 and TEAD-YAP inh -1.
For CCc1cccc(OCCCNC(C)(C)C)c1 the results were GPR151 ag -1, MITF inh 30, FBW7 activator 0 and TEAD-YAP inh 10.
Screening O=C(Nc1ccc(-c2nc3ccc(-c4nc5ccccc5o4)cc3[nH]2)cc1)C1CCCCC1 returned GPR151 ag 4.9*, MITF inh 17, FBW7 activator 0, TEAD-YAP inh -5, GPR151 confirm 1 and GPR119 ag 16.
`COc1nc(N/N=C/c2ccc(O)cc2)nc(N2CCOCC2)n1` gave GPR151 ag 0, MITF inh 12, FBW7 activator 0 and TEAD-YAP inh -4.
COc1cc(NC(=O)c2cnc(Nc3cccc(N(C)C)c3)s2)cc(OC)c1OC was read as GPR151 ag 3, MITF inh 9, FBW7 activator 0 and TEAD-YAP inh -37.
`O=C(CSc1nc2ccsc2c(=O)n1Cc1ccccc1)NCCC1=CCCCC1` gave GPR151 ag 8.7*, MITF inh 5, FBW7 activator 0, TEAD-YAP inh -7, GPR151 confirm 1 and GPR119 ag 4.
Screening CCOC(=O)C1CCN(C(=O)/C=C/c2ccccc2)CC1 returned GPR151 ag -1, MITF inh -2, FBW7 activator 0 and TEAD-YAP inh -44.
For COc1c(C)cc(C(=O)C2CCCN(S(=O)(=O)c3c(C)nn(C)c3Cl)C2)cc1C (stereo not drawn) the results were GPR151 ag 8.7*, MITF inh -2, FBW7 activator 0, TEAD-YAP inh 0, GPR151 confirm 0 and GPR119 ag -3.
For Cn1ncc([N+](=O)[O-])c1C(=O)O the results were GPR151 ag 0, MITF inh 9, FBW7 activator 0 and TEAD-YAP inh 4.
For CC(=O)c1cccc(-c2nc(C)cc(NCCN3CCOCC3)n2)c1 the results were GPR151 ag 11*, MITF inh -4, FBW7 activator 0, TEAD-YAP inh -15, GPR151 confirm 1 and GPR119 ag -1.
For CN1CCCc2cc(CN3CCC4(CC3)CC4C(=O)Nc3ccc4c(c3)OCO4)ccc21 (stereo not drawn) the results were GPR151 ag 4.9*, MITF inh -2, FBW7 activator 0, TEAD-YAP inh -1, GPR151 confirm 0 and GPR119 ag -6.
`CC1(C)OC2(C)C(O)CC1CC2O` (stereo not drawn) gave GPR151 ag 2, MITF inh 2, FBW7 activator 0 and TEAD-YAP inh -1.
Screening Cc1ccc(C(c2nnnn2CCc2ccccc2)N2CCOCC2)cc1 (stereo not drawn) returned GPR151 ag 6.8*, MITF inh -19, FBW7 activator 0, TEAD-YAP inh 5, GPR151 confirm 1 and GPR119 ag -1.
`O=C1CCSc2c1cccc2C(=O)NCc1ccc2c(c1)OCO2` gave GPR151 ag 5.6*, MITF inh 3, FBW7 activator 0, TEAD-YAP inh 26, GPR151 confirm 1 and GPR119 ag 1.
`CCOC(=O)c1c(NC(=O)c2ccccc2F)sc(C(=O)Nc2cccc(C(F)(F)F)c2)c1C` gave GPR151 ag 0, MITF inh -22, FBW7 activator 0 and TEAD-YAP inh 7.
`O=C(NCCSc1ccccc1)C1CCCN1S(=O)(=O)c1ccc2ccccc2c1` (stereo not drawn) gave GPR151 ag 1, MITF inh 8, FBW7 activator 0 and TEAD-YAP inh -1.
`CC(=O)NC(c1ccco1)c1cc(Cl)c2cccnc2c1O` (stereo not drawn) gave GPR151 ag 15*, MITF inh 76*, FBW7 activator 0, TEAD-YAP inh 32, GPR151 confirm 0 and GPR119 ag -8.
`CCCc1cc(C(=O)Nc2sc(C)c(CC)c2C(N)=O)cs1` gave GPR151 ag 9.1*, MITF inh 23, FBW7 activator 1, TEAD-YAP inh -28, GPR151 confirm 0 and GPR119 ag 5.

Assay outcomes (PubChem BioAssay)
